From PubChem BioAssay (Tox21)
Records with an inconclusive call do not appear. Calls of active or inactive are those of the source. Unless noted, calls follow the shape of the dose curve; as a rule, active = well fitted curve in the direction sought with a large enough effect in the repeat runs; inconclusive = weak or mixed curves; inactive = no such curve, though single readings can be large; an effect the other way counts as inactive or inconclusive.

Legend:
[1] = A CellTox Green Cytotoxicity Assay to monitor cytotoxicity in HEK293 cells - 32 hour (AID 1224881); also: nearly all actives have a fitted effect of over 40% in size
Procedure, shortened: (§1)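 HEK293 cells premixed with CellTox Green dye were seeded at 600 cells/well and left 5 h at 37 C/5% CO2 before pin transfer of 23 nL compound in DMSO. Fluorescence from dye bound to dead-cell DNA was read during 40 h treatment.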

[2] = A CellTox Green Cytotoxicity Assay to monitor cytotoxicity in HepG2 cells - 0 hour (AID 1224882); also: nearly all actives have a fitted effect of over 35% in size
Procedure, shortened: (§2)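 HepG2 cells were seeded together with the CellTox Green dye at 600 cells/well, left 5 h at 37 C/5% CO2, then given compounds in DMSO. Fluorescence from dye bound to dead-cell DNA was read repeatedly over 40 h of treatment at 37 C.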

[3] = A CellTox Green Cytotoxicity Assay to monitor cytotoxicity in HepG2 cells - 32 hour (AID 1224883); also: nearly all actives have a fitted effect of over 50% in size
Procedure, shortened: as §2

[4] = A CellTox Green Cytotoxicity Assay to monitor cytotoxicity in HEK293 cells - 8 hour (AID 1224884); also: nearly all actives have a fitted effect of over 35% in size
Procedure, shortened: as §1

[5] = qHTS RealTime-Glo MT Cell Viability Assay in HepG2 cells - 16 hour (AID 1224885); also: nearly all actives have a fitted effect of over 50% in size
Procedure, shortened: (§3)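 HepG2 suspension premixed with RealTime-Glo reagents is plated at 600 cells per well and left 5 h at 37 C/5% CO2. Compounds in DMSO then go in, and bioluminescence reflecting viable cell number is recorded over 40 h.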

[6] = qHTS RealTime-Glo MT Cell Viability Assay in HEK293 cells - 24 hour (AID 1224886); also: top concentration of the series differs between compounds; nearly all actives have a fitted effect of over 50% in size
Procedure, shortened: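 Reads taken at 0, 8, 16, 24, 32 and 40 h from the same wells. HEK293 cells (600/well) carried RealTime-Glo reagents from seeding, with compound added after a 5 h settle at 37 C.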

[7] = qHTS RealTime-Glo MT Cell Viability Assay in HEK293 cells - 8 hour (AID 1224887); also: top concentration of the series differs between compounds; nearly all actives have a fitted effect of over 50% in size
Procedure, shortened: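 HEK293 cells mixed with RealTime-Glo reagents (NanoLuc plus cell-permeant prosubstrate) at 600 cells/well, preincubated 5 h at 37 C/5% CO2, then given 23 nL compound in DMSO. Nonlytic luminescence from viable cells was read at 0, 8, 16, 24, 32 and 40 h.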

[8] = A CellTox Green Cytotoxicity Assay to monitor cytotoxicity in HEK293 cells - 16 hour (AID 1224888); also: nearly all actives have a fitted effect of over 35% in size
Procedure, shortened: as §1

[9] = qHTS RealTime-Glo MT Cell Viability Assay in HepG2 cells - 0 hour (AID 1224889); also: nearly all actives have a fitted effect of over 50% in size
Procedure, shortened: as §3

[10] = A CellTox Green Cytotoxicity Assay to monitor cytotoxicity in HepG2 cells - 8 hour (AID 1224890); also: nearly all actives have a fitted effect of over 45% in size
Procedure, shortened: as §2

[11] = qHTS assay to identify small molecule antagonists of the estrogen receptor alpha (ER-alpha) signaling pathway using the BG1 cell line in the presence of 0.1 nM 17-beta-estradiol - cell viability counter screen (AID 1259241); also: nearly all actives have a fitted effect of over 40% in size
Procedure, shortened: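 Viability in VM7Luc4E2 cells after 22 hr compound exposure under 0.1 nM 17beta-estradiol stimulation, by CellTiter-Fluor.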

[12] = qHTS assay to identify small molecule antagonists of the androgen receptor (AR) signaling pathway using the MDA cell line in the presence of 0.5 nM R1881 - cell viability counter screen (AID 1259242); also: nearly all actives have a fitted effect of over 45% in size
Procedure, shortened: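 MDA-kb2 cells (human breast carcinoma, stably carrying MMTV-luciferase reporter) were exposed to compounds with 0.5 nM R1881 (final) for 16 hr at 37C, 0% CO2; viability then read as live-cell protease fluorescence (CellTiter-Fluor, 30 min) in the same wells.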

[13] = target: Estrogen receptor (Homo sapiens) (UniProt P03372); assay: qHTS assay to identify small molecule antagonists of the estrogen receptor alpha (ER-alpha) signaling pathway using the BG1 cell line in the presence of 0.1 nM 17-beta-estradiol (AID 1259244); also: nearly all actives have a fitted effect of over 50% in size
Chain of Estrogen receptor (Homo sapiens) (P03372 whole entry, looked up): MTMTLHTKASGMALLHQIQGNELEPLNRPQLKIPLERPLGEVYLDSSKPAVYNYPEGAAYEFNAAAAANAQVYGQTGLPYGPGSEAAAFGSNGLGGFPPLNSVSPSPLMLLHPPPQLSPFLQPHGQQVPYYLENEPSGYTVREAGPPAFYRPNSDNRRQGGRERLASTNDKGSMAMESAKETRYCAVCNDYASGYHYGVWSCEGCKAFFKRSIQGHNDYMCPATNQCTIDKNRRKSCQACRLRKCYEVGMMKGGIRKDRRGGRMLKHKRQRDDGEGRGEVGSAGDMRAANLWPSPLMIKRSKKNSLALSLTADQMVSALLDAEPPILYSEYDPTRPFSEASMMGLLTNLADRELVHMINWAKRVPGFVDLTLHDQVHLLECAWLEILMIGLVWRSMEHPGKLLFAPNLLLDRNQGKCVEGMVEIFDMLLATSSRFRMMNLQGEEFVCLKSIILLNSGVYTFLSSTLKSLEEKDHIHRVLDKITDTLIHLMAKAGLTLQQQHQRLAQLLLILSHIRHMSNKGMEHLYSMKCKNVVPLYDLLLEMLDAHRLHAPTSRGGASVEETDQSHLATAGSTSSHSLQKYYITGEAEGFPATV
Procedure, shortened: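 VM7Luc4E2 cells (endogenous full-length ER-alpha, stable 4xERE-luciferase) were grown 5 days in phenol red-free medium with charcoal-stripped FBS, then exposed 22 h at 37C to compounds plus 0.1 nM (final) 17beta-estradiol; ONE-Glo luminescence read-out.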

[14] = qHTS assay to identify small molecule HDAC inhibitors (AID 1259364); also: top concentration of the series differs between compounds; nearly all actives have a fitted effect of over 45% in size
Procedure, shortened: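 Wild-type HCT-116 cells were plated overnight, exposed to compounds for 2 h at 37 °C, then given HDAC-Glo class I/II luminogenic reagent for 30 min at room temperature before luminescence was read.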

[15] = qHTS assay to identify small molecule HDAC inhibitors - cell viability counter screen (AID 1259365)
Procedure, shortened: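 Cytotoxicity was gauged in wild-type HCT-116 cells after a brief 2hr treatment with DMSO-dissolved compounds at 37C and 5% CO2, using CellTiter-Glo luminescence developed for 30min at room temperature.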

[16] = qHTS assay to identify small molecule agonists of the sonic hedgehog signaling (Shh) pathway - cell viability counter screen (AID 1259366); also: nearly all actives have a fitted effect of over 50% in size
Procedure, shortened: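 Stable Gli1-Luc NIH/3T3 clone, 2,000 cells/well. Compound exposure 24hr at 37C. Read-out: CellTiter-Fluor fluorescence.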

[17] = qHTS assay to identify small molecule antagonists of the sonic hedgehog signaling (Shh) pathway - cell viability counter screen (AID 1259367); also: nearly all actives have a fitted effect of over 55% in size
Procedure, shortened: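 NIH/3T3-derived Gli1-Luc reporter cells (2,000 per well) rested 4 hr at 37 C, then received DMSO compounds plus conditioned medium. After 23 hr of treatment, CellTiter-Fluor was added for 1 hr at 37C and fluorescence read.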

[18] = qHTS assay to identify small molecule phospholipidosis (PLD) inducers (AID 1259344; active = well fitted curve in the direction sought with a large enough effect; an effect the other way counts as inactive or inconclusive)
Procedure, shortened: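 HepG2 cells on collagen I, attached 4 h at 37 C, were co-treated with compound and LipidTOX Red dye for 24 h at 37 C, then fixed with paraformaldehyde plus Hoechst 33342 and imaged by high-content microscopy for phospholipid accumulation.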

[19] = qHTS assay to identify small molecule agonists of the sonic hedgehog signaling (Shh) pathway (AID 1259368; calls by dose curve; also: series mostly up to about 92 µM; nearly all actives have a fitted effect of over 15% in size)
Procedure, shortened: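 NIH/3T3-derived 3T3Gli1-Luc cells carrying a stably integrated Gli1 response element–firefly luciferase reporter were plated, left 4 hr at 37 C, then given compounds in DMSO for 24 hr. Luminescence was read 30 min after adding luciferase reagent.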

[20] = target: Androgen receptor (Homo sapiens) (UniProt P10275); assay: qHTS assay to identify small molecule antagonists of the androgen receptor (AR) signaling pathway using the MDA cell line in the presence of 0.5 nM R1881 (AID 1259243); also: nearly all actives have a fitted effect of over 50% in size
Chain of Androgen receptor (Homo sapiens) (P10275 whole entry, looked up): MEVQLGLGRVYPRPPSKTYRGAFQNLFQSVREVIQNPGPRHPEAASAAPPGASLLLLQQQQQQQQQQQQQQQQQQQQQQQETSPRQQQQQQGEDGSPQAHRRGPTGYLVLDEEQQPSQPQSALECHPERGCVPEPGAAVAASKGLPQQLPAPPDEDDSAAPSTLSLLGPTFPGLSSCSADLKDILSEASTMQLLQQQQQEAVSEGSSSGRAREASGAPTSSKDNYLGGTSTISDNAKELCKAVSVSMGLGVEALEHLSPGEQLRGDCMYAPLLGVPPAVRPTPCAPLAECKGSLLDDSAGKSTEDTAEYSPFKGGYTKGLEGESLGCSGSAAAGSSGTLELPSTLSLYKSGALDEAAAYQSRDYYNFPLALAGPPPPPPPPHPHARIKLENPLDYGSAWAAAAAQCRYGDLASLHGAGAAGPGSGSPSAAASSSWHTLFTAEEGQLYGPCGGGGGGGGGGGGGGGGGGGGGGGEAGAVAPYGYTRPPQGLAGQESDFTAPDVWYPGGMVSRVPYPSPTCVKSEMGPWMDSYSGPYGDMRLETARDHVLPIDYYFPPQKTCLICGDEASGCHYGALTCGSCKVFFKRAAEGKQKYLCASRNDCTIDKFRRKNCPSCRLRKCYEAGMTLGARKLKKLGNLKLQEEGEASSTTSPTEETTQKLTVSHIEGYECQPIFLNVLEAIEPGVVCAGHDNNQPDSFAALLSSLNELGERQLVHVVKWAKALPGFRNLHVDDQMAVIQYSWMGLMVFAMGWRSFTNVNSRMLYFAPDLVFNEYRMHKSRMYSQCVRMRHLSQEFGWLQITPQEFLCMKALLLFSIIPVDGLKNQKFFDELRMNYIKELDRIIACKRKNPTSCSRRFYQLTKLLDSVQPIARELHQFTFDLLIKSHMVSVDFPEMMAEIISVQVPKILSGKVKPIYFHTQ
Procedure, shortened: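 MDA-kb2 human breast carcinoma cells carrying an MMTV-luciferase reporter (AR- and GR-responsive) were plated, rested 5 hr at 37C, dosed with compounds, then stimulated with 0.5 nM R1881 (final) for 16 hr; luminescence was read after ONE-Glo.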
% is scaled to controls: 0 for no effect and ±100 for the full control effect.

C=CCS(=O)(=O)O
inactive: Potency [1] | Potency [2] | Potency [3] | Potency [4] | Potency [5] | Potency [6] | Potency [7] | Potency [8] | Potency [9] | Potency [10] | outcome [11] | Potency [12] | outcome [13] | Potency [14] | outcome [15] | Potency [16] | Potency [17]

O=C1NC(=O)[C@@]2(CCOc3ccc(F)cc32)N1
inactive: Potency [1] | Potency [2] | Potency [3] | Potency [4] | Potency [5] | Potency [6] | Potency [7] | Potency [8] | Potency [9] | Potency [10] | outcome [11] | Potency [12] | outcome [13] | Potency [18] | outcome [15] | Potency [16] | Potency [17] | outcome [19]

Cn1cc(S(C)=O)c(=O)c2ccc(F)cc21 (stereo not drawn)
inactive: Potency [1] | Potency [2] | Potency [3] | Potency [4] | Potency [5] | Potency [6] | Potency [7] | Potency [8] | Potency [9] | Potency [10] | outcome [11] | Potency [12] | outcome [13] | Potency [18] | Potency [14] | outcome [15] | Potency [16] | Potency [17] | outcome [19]

Cc1cc2c(cc1S(N)(=O)=O)S(=O)(=O)CCC2
inactive: Potency [1] | Potency [2] | Potency [3] | Potency [4] | Potency [5] | Potency [6] | Potency [7] | Potency [8] | Potency [9] | Potency [10] | outcome [11] | Potency [12] | outcome [13] | Potency [18] | Potency [14] | outcome [15] | Potency [16] | Potency [17] | outcome [19]

CC(=O)OC/C=C(\C)CC/C=C(\C)CCC=C(C)C
inactive: Potency [1] | Potency [2] | Potency [3] | Potency [4] | Potency [5] | Potency [6] | Potency [7] | Potency [8] | Potency [9] | Potency [10] | outcome [11] | Potency [12] | outcome [13] | Potency [14] | outcome [15] | Potency [16] | Potency [17] | outcome [19]

O=c1[nH]c(=O)n([C@H]2C[C@H](O)[C@@H](CO)O2)cc1I
inactive: Potency [1] | Potency [2] | Potency [3] | Potency [4] | Potency [5] | Potency [6] | Potency [7] | Potency [8] | Potency [9] | Potency [10] | outcome [11] | Potency [12] | Potency [18] | Potency [14] | outcome [15] | Potency [16] | outcome [19]

CC(C)(C)NCCNC(C)(C)C
inactive: Potency [1] | Potency [2] | Potency [3] | Potency [4] | Potency [5] | Potency [6] | Potency [7] | Potency [8] | Potency [9] | Potency [10] | outcome [11] | Potency [12] | outcome [13] | Potency [14] | outcome [15] | Potency [16]

ClC(Cl)(Br)Br
inactive: Potency [1] | Potency [2] | Potency [3] | Potency [4] | Potency [5] | Potency [6] | Potency [7] | Potency [8] | Potency [9] | Potency [10] | outcome [11] | Potency [12] | Potency [20] | outcome [13] | Potency [14] | outcome [15] | Potency [16] | Potency [17]

CO[Si](CCCOCC1CO1)(OC)OC (stereo not drawn)
inactive: Potency [1] | Potency [2] | Potency [3] | Potency [4] | Potency [5] | Potency [6] | Potency [7] | Potency [8] | Potency [9] | Potency [10] | outcome [11] | Potency [12] | outcome [13] | Potency [14] | outcome [15] | Potency [16] | Potency [17] | outcome [19]

CC(C)(O)C#CC(C)(C)O
inactive: Potency [1] | Potency [2] | Potency [3] | Potency [4] | Potency [5] | Potency [6] | Potency [7] | Potency [8] | Potency [9] | Potency [10] | outcome [11] | Potency [12] | outcome [13] | Potency [14] | outcome [15] | Potency [16] | Potency [17] | outcome [19]

CCn1ccnc1CC1COc2ccccc2O1 (stereo not drawn)
inactive: Potency [1] | Potency [2] | Potency [3] | Potency [4] | Potency [5] | Potency [6] | Potency [7] | Potency [8] | Potency [9] | Potency [10] | outcome [11] | Potency [12] | Potency [20] | outcome [13] | Potency [18] | Potency [14] | outcome [15] | Potency [16] | Potency [17] | outcome [19]

CCO[Si](CCC1CCC2OC2C1)(OCC)OCC (stereo not drawn)
inactive: Potency [1] | Potency [2] | Potency [3] | Potency [4] | Potency [5] | Potency [6] | Potency [7] | Potency [8] | Potency [9] | Potency [10] | outcome [11] | Potency [12] | outcome [13] | Potency [14] | outcome [15] | Potency [16] | Potency [17] | outcome [19]

C[C@](N)(Cc1ccc(O)cc1)C(=O)O
inactive: cytotoxicity increase [1] 3.03% [at 6.97 µM] | cytotoxicity [2] 0.583% [at 6.97 µM] | cytotoxicity increase [3] -6.04% [at 6.97 µM] | cytotoxicity increase [4] 2.1% [at 6.97 µM] | activity change, negative = cytotoxic [5] -0.0046% [at 6.97 µM] | activity change, negative = cytotoxicity [6] 0.918% [at 6.97 µM] | activity change, negative = cytotoxicity [7] 3.77% [at 6.97 µM] | activity change [8] 4.06% [at 6.97 µM, stronger effect = higher value] | activity change, negative = cytotoxicity [9] -5.13% [at 6.97 µM] | cytotoxicity increase [10] -1.36% [at 6.97 µM] | activity change, negative = cytotoxicity [11] 0.275% [at 8.39 µM] | viability change, negative = cytotoxic [12] 2.64% [at 8.39 µM] | activity change, negative = inhibition [13] -5.6% [at 8.39 µM] | Potency [18] | activity change, negative = inhibition [14] -0.294% [at 8.39 µM] | activity change, negative = cytotoxicity [15] -1.98% [at 8.39 µM] | viability change, negative = cytotoxic [17] 4.1% [at 8.39 µM] | activity change [19] -0.726% [at 8.39 µM]

N[C@H](C(=O)O)c1ccc(O)cc1
inactive: Potency [1] | cytotoxicity [2] -7.08% [at 15.8 µM] | cytotoxicity increase [3] -6.23% [at 15.8 µM] | cytotoxicity increase [4] 0.0185% [at 15.8 µM] | activity change, negative = cytotoxic [5] 1.01% [at 15.8 µM] | activity change, negative = cytotoxicity [6] 1.77% [at 15.8 µM] | activity change, negative = cytotoxicity [7] 4.01% [at 15.8 µM] | activity change [8] 0.584% [at 15.8 µM, stronger effect = higher value] | activity change, negative = cytotoxicity [9] 1.28% [at 15.8 µM] | cytotoxicity increase [10] -9.51% [at 15.8 µM] | activity change, negative = cytotoxicity [11] 8.37% [at 19 µM] | viability change, negative = cytotoxic [12] 0.442% [at 19 µM] | activity change, negative = inhibition [13] 12.1% [at 19 µM] | Potency [18] | activity change, negative = inhibition [14] -0.75% [at 19 µM] | activity change, negative = cytotoxicity [15] -1.63% [at 19 µM] | viability change, negative = cytotoxic [16] -2.17% [at 19 µM] | Potency [17] | activity change [19] -0.267% [at 18.9 µM]
